NS1 inh – influenza NS1 inhibition | Potency, µM (highest dose often 46.1 µM) | 0.4% of 270,000 active; note: actives are rising curves; nearly all actives have a fitted effect of over 50% in size
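OD600 was taken as the measure of yeast growth restored by compound in an NS1-expressing S. cerevisiae strain. Cells had been washed out of glucose medium and diluted 1:100 into galactose -URA medium, pH 6.0.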
FBPA Giardia inh – inhibitors of Giardia lamblia fructose-1,6-bisphosphate aldolase; purified Giardia FBPA; A8B2U2; 0.71% of 290,000 active; Potency, µM (titrated, usually from 59.6 µM), hits mostly inhibitors; active = well fitted curve in the direction sought with a large enough effect; inconclusive = small, poorly fitted or top-dose-only effect, or another doubt; inactive = no such curve, though single readings can be large; an effect the other way counts as inactive or inconclusive; note: nearly all actives have a fitted effect of over 55% in size
Target sequence (A8B2U2 whole entry, looked up): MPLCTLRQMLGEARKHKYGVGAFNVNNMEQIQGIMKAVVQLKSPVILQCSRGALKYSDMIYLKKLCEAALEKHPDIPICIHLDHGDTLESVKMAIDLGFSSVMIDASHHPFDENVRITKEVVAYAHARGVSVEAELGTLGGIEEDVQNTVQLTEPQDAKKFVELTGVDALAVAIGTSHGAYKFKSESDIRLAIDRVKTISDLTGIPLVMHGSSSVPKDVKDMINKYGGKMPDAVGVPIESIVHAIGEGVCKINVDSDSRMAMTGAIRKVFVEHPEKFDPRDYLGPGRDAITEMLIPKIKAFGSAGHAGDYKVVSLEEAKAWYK
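40 nM FBPA preincubated 10 min at RT with compound (up to 57.5 uM final), then substrate plus GAPDH/TPI/NAD/arsenate coupling and diaphorase/resazurin added. Fluorescence read after 20 min at RT, 525/598 nm.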
AmpC inh no detg – AmpC beta-lactamase inhibition without detergent. P00811. Potency, µM (top dose mostly 57.1 µM), hits mostly inhibitors. 0.52% of 330,000 active. AmpC nitrocefin hydrolysis, absorbance 480 nm, 0.0001% Triton; active = well fitted curve in the direction sought with a large enough effect; inconclusive = small, poorly fitted or top-dose-only effect, or another doubt; inactive = no such curve, though single readings can be large; an effect the other way counts as inactive or inconclusive; note: nearly all actives have a fitted effect of over 20% in size
Target sequence (P00811 whole entry, looked up): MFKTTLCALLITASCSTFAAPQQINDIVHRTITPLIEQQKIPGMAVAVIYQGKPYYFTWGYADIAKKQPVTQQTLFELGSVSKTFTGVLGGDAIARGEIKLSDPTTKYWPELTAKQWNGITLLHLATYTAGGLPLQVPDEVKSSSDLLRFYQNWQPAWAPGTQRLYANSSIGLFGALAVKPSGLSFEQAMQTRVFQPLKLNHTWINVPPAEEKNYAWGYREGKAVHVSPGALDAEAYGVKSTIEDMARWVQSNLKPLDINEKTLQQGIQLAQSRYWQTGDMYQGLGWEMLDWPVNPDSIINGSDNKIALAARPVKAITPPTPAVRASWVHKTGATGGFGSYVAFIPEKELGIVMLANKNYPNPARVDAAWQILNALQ
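AmpC (5.3 nM in the dispensed reagent) in 20 mM phosphate pH 7.0 with 0.01% (detergent screen) or 0.0001% Triton X-100 was preincubated with compounds for 15 min at room temperature. Nitrocefin was then added from an 800 uM solution, and hydrolysis was followed at 480 nm.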
SARS PLpro yeast – SARS-CoV PLP inhibition in yeast; S. cerevisiae expressing SARS-CoV PLpro, growth rescue; Potency, µM (top dose mostly 32.9 µM), hits mostly activators; 0.19% of 330,000 active; AID 485353; note: nearly all actives have a fitted effect of over 55% in size
AmpC detergent – AmpC beta-lactamase inhibition with detergent present | AmpC hydrolysis of nitrocefin, absorbance 480 nm, 0.01% Triton | Potency, µM (series often up to 114 µM), usual class: inhibitors | 0.041% of 370,000 active; active = well fitted curve in the direction sought with a large enough effect; inconclusive = small, poorly fitted or top-dose-only effect, or another doubt; inactive = no such curve, though single readings can be large; an effect the other way counts as inactive or inconclusive; note: nearly all actives have a fitted effect of over 25% in size
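20 mM phosphate pH 7.0 + 0.01% (detergent screen) or 0.0001% Triton X-100; 5.3 nM AmpC reagent; cpd preinc 15 min RT; nitrocefin (800 uM stock) to start; A480 q20 s × 4 min; Activity was normalised to no-enzyme and no-compound control wells.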
Flu NS1 inh – validation of influenza NS1 protein function inhibitors | activity change, negative = inhibition, % at 32.9 µM | shares compounds with NS1 inh | influenza NS1 function cell assay, 15-point titration | 1,400 tested, under 10 active
Flu PR8 replic – reduces influenza A/PR/8/34 replication in MDCK cells. shares compounds with NS1 inh. MDCK infected influenza A/PR/8/34, virus titer TCID50; stronger effect = lower value. virus titer (log TCID50), log10 TCID50 at 5 µM. 30% of 95 active; call rule not given here
Each line names hits and unclear results; the compound was inactive in the other large screens (follow-up assays come after a bar, where shown). Shown are actives, neighbours in structure and some others; about 1.4% of the full set was active somewhere. Unless noted, calls come from the whole dose curve.

CCOC(=O)N1CCN(C(=O)c2ccc3c(=O)n(CC4CCCO4)c(=S)[nH]c3c2)CC1 (stereo not given)	none
Brc1ccc2c(c1)C(c1ccc(N3CCOCC3)cc1)=NNC(c1cccs1)=N2	none
O=C(CSc1ccc(F)cc1)Nc1ccc2c(c1)C(=O)NC2=O	NS1 inh 1.6µM | Flu NS1 inh inactive
CS(=O)(=O)NC(=O)CCC/C=C\C[C@H]1C(=O)C[C@@H](O)[C@@H]1/C=C/[C@@H](O)COc1ccccc1	none (no result: NS1 inh, AmpC inh no detg, SARS PLpro yeast, AmpC detergent)
O=C(COc1ccc(Cl)cc1Cl)N1CCN(C(=O)c2ccco2)CC1	NS1 inh inconclusive | Flu NS1 inh inactive
Cc1ccsc1C=Nc1c(C)n(C)n(-c2ccccc2)c1=O	none
CC1Cc2nc(SCC(=O)Nc3ccc4c(c3)OCO4)n(Cc3ccccc3)c(=O)c2S1 (stereo not given)	NS1 inh 11µM | Flu NS1 inh inactive
O=C(Cc1ccc(Cl)cc1)Nc1ccc(N2CCN(C(=O)c3ccco3)CC2)c(Cl)c1	NS1 inh 0.28µM, AmpC detergent inconclusive | Flu NS1 inh inconclusive
O=C(c1ccc2c(=O)n(CC3CCCO3)c(=S)[nH]c2c1)N1CCN(c2ccccc2)CC1 (stereo not given)	NS1 inh inconclusive | Flu NS1 inh inactive
CC(=O)OC1C2CCCC1C(N1CCCC1)CC2 (stereo not given)	NS1 inh inconclusive | Flu NS1 inh inactive
Cc1c(N=Cc2cccs2)c(=O)n(-c2ccccc2)n1C	NS1 inh 14µM | Flu NS1 inh inactive
CCOC(=O)c1c(C)[nH]c(C(=O)CN2C(=O)NC3(CCCC3)C2=O)c1C	none
CCCC1(c2ccccc2)NC(=O)N(CC(=O)c2[nH]c(C)c(C(=O)OCC)c2C)C1=O (stereo not given)	NS1 inh inconclusive | Flu NS1 inh inactive | Flu PR8 replic 6.7
Cc1ccc(C(=O)NC(=S)Nc2cccc(NC(=O)c3ccccc3Cl)c2)cc1[N+](=O)[O-]	NS1 inh 11µM, AmpC inh no detg inconclusive, AmpC detergent inconclusive | Flu NS1 inh inconclusive
NC(=O)[C@H](Cc1cc2ccccc2s1)NC(=O)[C@@H]1CC2(CC(c3cccc(NC(=O)[C@@H]4CCC(=O)N4)c3)=NO2)CN1C(=O)c1ccccc1 (stereo not given in full)	none
CCOC(=O)c1c(C)[nH]c(C(=O)CN2C(=O)NC(C)(c3ccc4ccccc4c3)C2=O)c1C (stereo not given)	NS1 inh inconclusive, AmpC detergent inconclusive | Flu NS1 inh inactive
COc1ccc(S(=O)(=O)NCCc2ccco2)cc1OC	NS1 inh 3.2µM, AmpC detergent inconclusive | Flu NS1 inh inactive
CCOc1ccc(C2=Nc3ccc(Br)cc3C(c3ccc(N4CCOCC4)cc3)=NN2)cc1	NS1 inh inconclusive, AmpC detergent inconclusive | Flu NS1 inh inactive
COc1ccccc1-n1c(SCC(=O)Nc2cccc(C(=O)O)c2)nnc1-c1ccccc1C	NS1 inh 13µM, AmpC detergent inconclusive | Flu NS1 inh inactive
O=C(COc1ccccc1O)N1CCN(C(=O)c2ccco2)CC1	AmpC detergent inconclusive
CC1Cc2nc(SCC(N)=O)n(Cc3ccccc3)c(=O)c2S1 (stereo not given)	none
CNC(=O)c1cc2cc(OC)ccc2n1CCN(Cc1ccccc1)Cc1ccccc1	AmpC detergent inconclusive
CCOc1ccc(C2=Nc3ccccc3C(c3ccc(N4CCOCC4)cc3)=NN2)cc1	NS1 inh inconclusive | Flu NS1 inh inactive | Flu PR8 replic 7.5
Cc1ccc(C(O)Cn2cc([N+](=O)[O-])nc2C)cc1 (stereo not given)	NS1 inh inconclusive | Flu NS1 inh inactive
CNC(=O)c1cc2cc(OC)ccc2n1CCN(C)C	NS1 inh 3.5µM | Flu NS1 inh inactive
COC(=O)C(NC(=O)c1ccccc1C)(Nc1ncc(S(=O)(=O)c2ccc([N+](=O)[O-])cc2)s1)C(F)(F)F (stereo not given)	AmpC detergent inconclusive
O=C(Nc1nnc(C2CC2)s1)C1Cc2ccccc2CN1C(=O)c1ccco1 (stereo not given)	none (no result: NS1 inh)
NC(=O)[C@H](Cc1cc2ccccc2s1)NC(=O)[C@@H]1CC2(CC(c3cccc(NC(=O)[C@@H]4CCC(=O)N4)c3)=NO2)CN1C(=O)/C=C/Sc1ccccc1 (stereo not given in full)	NS1 inh 18µM | Flu NS1 inh inactive
CC(=O)OC1C2CCC1C(N1CCCCC1)CC2 (stereo not given)	AmpC detergent inconclusive (no result: NS1 inh)
COC(=O)c1ccc2c(=O)n(CCN3CCOCC3)c(=S)[nH]c2c1	none
COC(=O)C(NC(=O)c1ccc(F)cc1)(Nc1ncc(S(=O)(=O)c2ccc([N+](=O)[O-])cc2)s1)C(F)(F)F (stereo not given)	NS1 inh 7.9µM, AmpC inh no detg 8.9µM | Flu NS1 inh inactive
COc1ccc(NC(=O)COC(=O)CNS(=O)(=O)c2ccc(C)cc2)c(OC)c1	AmpC detergent inconclusive
Cc1cccc(NC(=O)CSc2nnc([C@@H](N)Cc3c[nH]c4ccccc34)o2)c1C	NS1 inh 11µM | Flu NS1 inh inactive
CC1Cc2nc(SCC(=O)Nc3nccs3)n(Cc3ccccc3)c(=O)c2S1 (stereo not given)	NS1 inh 20µM | Flu NS1 inh inactive
CCCOc1ccc(-c2nc(-c3ccc(N)cc3)cs2)cc1	NS1 inh 13µM | Flu NS1 inh inactive
CCc1ccc2c(c1)C(c1ccc(N3CCOCC3)cc1)=NNC(c1ccncc1)=N2	none
O=S(=O)(Nc1ccc(O)c(Sc2nc3ccccc3s2)c1)c1cccc2ccccc12	NS1 inh 20µM, SARS PLpro yeast inconclusive | Flu NS1 inh inactive
Cc1ccc(C)c(N2CCN(C(=O)C3CCN(S(=O)(=O)c4cccc5nsnc45)CC3)CC2)c1	NS1 inh inconclusive | Flu NS1 inh inactive | Flu PR8 replic inactive
COc1cccc(NC(=O)Cc2nnc(SCCOc3ccccc3)n2C)c1	none
O=C(Nc1nnc(SCc2ccc(F)cc2)s1)C1Cc2ccccc2CN1C(=O)c1ccco1 (stereo not given)	NS1 inh 7.9µM | Flu NS1 inh inactive
O=S(=O)(Nc1ccc(O)c(Sc2nc3ccccc3s2)c1)c1cc(Cl)ccc1Cl	none (no result: NS1 inh, FBPA Giardia inh, AmpC inh no detg, SARS PLpro yeast)
COc1cccc(NC(=O)Cc2nnc(SCC(=O)c3ccccc3)n2C)c1	NS1 inh 7.9µM | Flu NS1 inh inactive
CC(=O)c1c(COC(=O)c2cccnc2)nc2ccccc2[n+]1[O-]	NS1 inh 5µM | Flu NS1 inh inactive
CC(C)CNC(=O)COC(=O)CNC(=O)c1cc(Cl)cc([N+](=O)[O-])c1	none
